Test results: PubChem BioAssay (Tox21)
Records with an inconclusive call do not appear. A call without a number means that no potency is given here. Active and inactive are the calls of the source. Unless noted, calls come from the whole dose curve; as a rule, active = well fitted curve in the direction sought with a large enough effect in the repeat runs; inconclusive = weak or mixed curves; inactive = no such curve, though single readings can be large; an effect the other way counts as inactive or inconclusive.

Columns and labels:
[1] = qHTS assay to identify small molecule agonists of the hypoxia (HIF-1) signaling pathway - cell viability counter screen (AID 1224844; calls by dose curve; note: nearly all actives have a fitted effect of over 50% in size; note: potency is the fitted concentration of half-maximal effect); conditions: HRE-bla ME-180 viability, CellTiter-Glo luminescence, 17 h; series mostly up to 76.8 µM
Procedure, shortened: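 Same wells as the HIF-1 reporter screen; ME-180 cells carrying HRE-bla, 17 hr treatment at 37C; CellTiter-Glo luminescence read after 30 min at room temperature.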

[2] = qHTS assay to identify small molecule agonists of the hypoxia (HIF-1) signaling pathway (AID 1224846; active = well fitted activation curve with a large enough effect in the signal ratio in the repeat runs, not every such curve was filed as active; the % refers to the signal ratio); conditions: HRE-bla ME-180 cells, beta-lactamase ratio, 17 h; series mostly up to 76.8 µM
Procedure, shortened: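 In ME-180 cells bearing an HRE-bla construct, 17 h treatment with DMSO-dissolved compounds at 37C was followed by CCF4-AM loading to quantify reporter induction.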

[3] = qHTS assay to identify small molecule agonists of H2AX - cell viability counter screen (AID 1224847; calls by dose curve; note: top concentration of the series differs between compounds; nearly all actives have a fitted effect of over 30% in size); conditions: CHO-K1 viability, CellTiter-Glo luminescence, 3 h; series mostly up to 154 µM
Procedure, shortened: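 Quantitative HTS viability measurement: CHO-K1 wild-type cells in serum (10% FBS) medium, short 3 hr drug exposure at 37C with 0.76% DMSO, CellTiter-Glo luminescent detection.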

[4] = A CellTox Green Cytotoxicity Assay to monitor cytotoxicity in HEK293 cells - 0 hour (AID 1224869); conditions: CellTox Green fluorescence; series mostly up to 76.8 µM; note: nearly all actives have a fitted effect of over 50% in size; note: potency is the fitted concentration of half-maximal effect
Procedure, shortened: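 Homogeneous no-lysis format: HEK293 cell suspension mixed with CellTox Green reagent, seeded, incubated 5 h at 37 C/5% CO2, then dosed by pintool with compound in DMSO.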

[5] = qHTS RealTime-Glo MT Cell Viability Assay in HepG2 cells - 40 hour (AID 1224870); conditions: RealTime-Glo luminescence; series mostly up to 76.8 µM; note: nearly all actives have a fitted effect of over 50% in size
Procedure, shortened: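 HepG2 cells mixed with RealTime-Glo MT reagents (NanoLuc plus cell-permeant prosubstrate) were seeded at 600 cells/well, incubated 5 h at 37 C/5% CO2, then pinned with compounds in DMSO; nonlytic luminescence tracked viability during 40 h treatment.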

[6] = qHTS assay to identify small molecule agonists of H2AX (AID 1224845; active = well fitted activation curve with a large enough effect in the signal ratio in the repeat runs, not every such curve was filed as active; the % refers to the signal ratio); conditions: CHO-K1 phospho-H2AX Ser139 HTRF, 3 h; series mostly up to 154 µM
Procedure, shortened: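 Wild-type CHO-K1 cells plated overnight, then exposed 3 hr at 37C to compounds at 15 concentrations (0.76% DMSO). Lysed, then HTRF anti-pH2AX(S139)-cryptate/anti-H2AX-d2 detection after 24 hr at room temperature; emissions 665 and 620 nm.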

[7] = qHTS assay to identify small molecule antagonists of the estrogen related receptor (ERR) signaling pathway from Tox21 library (AID 1224848); conditions: ERR reporter cell line, luciferase antagonist mode, 18 h; series mostly up to 92.4 µM; note: nearly all actives have a fitted effect of over 50% in size; note: potency is the fitted concentration of half-maximal effect
Procedure, shortened: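 First, 2,000 ERR cells per well were plated and held 6 h at 37 C/5% CO2. Next, compounds in DMSO were pinned in and left 18 h at 37 C. Finally, ONE-Glo was added and luminescence read after 30 min at room temperature.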

[8] = qHTS RealTime-Glo MT Cell Viability Assay in HepG2 cells - 24 hour (AID 1224867); conditions: RealTime-Glo luminescence; series mostly up to 76.8 µM; note: nearly all actives have a fitted effect of over 50% in size
Procedure, shortened: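 HepG2 suspension premixed with RealTime-Glo reagents is plated at 600 cells per well and left 5 h at 37 C/5% CO2. Compounds in DMSO then go in, and bioluminescence reflecting viable cell number is recorded over 40 h.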

[9] = qHTS RealTime-Glo MT Cell Viability Assay in HEK293 cells - 32 hour (AID 1224868); conditions: RealTime-Glo luminescence; series mostly up to 76.8 µM; note: nearly all actives have a fitted effect of over 50% in size; note: potency is the fitted concentration of half-maximal effect
Procedure, shortened: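 Reads taken at 0, 8, 16, 24, 32 and 40 h from the same wells. HEK293 cells (600/well) carried RealTime-Glo reagents from seeding, with compound added after a 5 h settle at 37 C.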

SMILES | Potency [1] | outcome [2] | Potency [3] | Potency [4] | Potency [5] | Potency [6] | Potency [7] | Potency [8] | Potency [9]
CN1C(=S)CN=C(c2ccccc2)c2cc(Cl)ccc21 | inactive | inactive | inactive | 5.35 µM (active) | inactive | – | – | – | –
CCC(C)(C)c1cc(-n2nc3ccccc3n2)c(O)c(C(C)(C)CC)c1 | – | inactive | inactive | inactive | inactive | inactive | 39.2 µM (active) | inactive | 22.2 µM (active)
CC(C)COP(=O)(OCC(C)C)OCC(C)C | inactive | inactive | – | inactive | inactive | – | inactive | inactive | inactive
O=C1OC(CCN2CCCCC2)OC1(c1ccccc1)c1ccccc1 (stereo unspecified) | inactive | – | inactive | inactive | inactive | – | – | inactive | inactive
c1cc[c]([Hg][c]2ccccc2)cc1 | 49 µM (active) | – | inactive | – | inactive | – | – | inactive | 30.9 µM (active)
